In all, about 47,000 compounds went through this assay and about 2,500 (5.3%) were called active. Rule as the data show it: active = inhibition above about 30%; inactive = the rest. The list comes from a sample in which actives are over-represented; it also holds similar structures and randomly drawn compounds.
Target: Ubiquitin carboxyl-terminal hydrolase 30 (Homo sapiens) (UniProt Q70CQ3)
Assay: blocks human USP30 ubiquitin-rhodamine cleavage (AID 1645860)
Details: purified USP30, Ub-rhodamine cleavage fluorescence; at 25 µM; stronger effect = higher value

Ubiquitin carboxyl-terminal hydrolase 30 (Homo sapiens), sequence (Q70CQ3 whole entry, looked up): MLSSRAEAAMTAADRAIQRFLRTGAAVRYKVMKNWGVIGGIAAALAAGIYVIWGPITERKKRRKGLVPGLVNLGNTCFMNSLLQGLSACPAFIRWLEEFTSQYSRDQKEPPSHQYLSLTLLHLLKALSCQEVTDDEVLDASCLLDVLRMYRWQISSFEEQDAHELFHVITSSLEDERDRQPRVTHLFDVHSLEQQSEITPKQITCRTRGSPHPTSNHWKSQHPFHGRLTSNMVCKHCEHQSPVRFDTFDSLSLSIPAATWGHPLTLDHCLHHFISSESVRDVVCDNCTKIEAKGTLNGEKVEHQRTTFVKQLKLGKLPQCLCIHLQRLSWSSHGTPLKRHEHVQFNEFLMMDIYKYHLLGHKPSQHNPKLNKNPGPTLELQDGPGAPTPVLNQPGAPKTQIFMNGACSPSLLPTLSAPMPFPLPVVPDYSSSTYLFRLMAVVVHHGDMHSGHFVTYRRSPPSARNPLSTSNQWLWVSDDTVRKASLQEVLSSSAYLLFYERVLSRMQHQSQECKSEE

| SMILES | inhibition |
| --- | --- |
| Cc1ccc(CS(=O)(=O)N2CCC(C(=O)N3CCC(C)CC3)CC2)cc1 | 9.43% (inactive) |
| O=C(Cn1c(=O)n(Cc2ccc3c(c2)OCO3)c(=O)c2cccnc21)Nc1ccc(F)cc1 | 21.5% (inactive) |
| COc1cccc(OCC(=O)N2CC(=O)Nc3ccccc32)c1 | -14.6% (inactive) |
| O=C(NCc1ccc2c(c1)OCO2)c1nc(-c2cccnc2)no1 | 2.73% (inactive) |
| Cc1ccc(Cn2c(C)c(CNCCC3=CCCCC3)c(C(=O)O)c2C)cc1 | -1.85% (inactive) |
| CN1CCOc2cc(S(=O)(=O)N(C)Cc3ccccc3)ccc21 | 29.5% (inactive) |
| COc1ccc(-c2nc3c(c(=O)c4ccccc4n3C)c(=O)n2CCc2ccc(OC)c(OC)c2)cc1 | 7.98% (inactive) |
| CNc1nc2c(c(=O)n1C)CN(S(=O)(=O)c1ccccc1)CC2 | 11.5% (inactive) |
| O=C(C1CCCN(S(=O)(=O)c2ccc(Cl)cc2)C1)N1CCOCC1 (stereo not drawn) | 25.3% (inactive) |
| CN1C(=O)c2ccccc2C(C(=O)N2CCc3ccccc3C2)C1c1cccs1 (stereo not drawn) | 25% (inactive) |
| COc1ccc(CCNCc2c(C(=O)O)n(Cc3ccc(Cl)cc3)c3ccccc23)c(OC)c1OC | 18.6% (inactive) |
| O=C(O)C[C@@H]1CCN(C(=O)C2CCCCC2)C[C@@H]1CC1=NCCc2ccccc21 | -65% (inactive) |
| Cc1nc2cccnc2nc1C | -39.7% (inactive) |
| CCOc1ncccc1C(=O)NNC(=O)c1cn(-c2ccccc2)nc1-c1ccccc1 | -0.192% (inactive) |
| COCCn1cnc2c(-c3ccccc3)cn(CC(=O)NCc3ccc(F)cc3)c2c1=O | -1.66% (inactive) |
| O=C(c1ccc(N2CCCC2)nn1)N1CCN(c2ccccn2)CC1 | 3.65% (inactive) |
| Cc1cc(-c2nnc(SCC(=O)Nc3ccc(Br)c(C)c3)n2N)n[nH]1 | 71.5% (active) |
| O=C(CNC(c1ccccc1)c1ccccc1)Nc1ccc(F)cc1 | 13.6% (inactive) |
| Cc1ccc(NC(=O)Cn2c(N3CCCC3)nc(C)cc2=O)cc1 | 18.2% (inactive) |
| CN(CCc1ccccc1)c1nccc(N2CCN(C(=O)c3csc(-c4cccnc4)n3)CC2)n1 | 51.1% (active) |

| SMILES | inhibition |
| --- | --- |
| Cc1ccc(Cn2c(C(=O)O)c(CNC(C)CCc3ccccc3)c3ccccc32)cc1 (stereo not drawn) | 35.8% (active) |
| CCCOc1ccc(C2Nc3ccccc3S(=O)(=O)N2Cc2ccccc2)cc1OCC (stereo not drawn) | 11% (inactive) |
| Cn1nc(C(=O)Nc2ccc(F)cc2)c(=O)c2ccccc21 | -0.148% (inactive) |
| Cc1cnc(N2CCC3(CC(=O)N(c4cccnc4)C3)C2)nc1 (stereo not drawn) | -20.9% (inactive) |
| N#Cc1ccc(C(=O)Nc2cccc(-c3noc(C4CC4)n3)c2)c(F)c1 | 13.2% (inactive) |
| Oc1cccc2nc3c(O)cccc3nc12 | 55.9% (active) |
| CC(C)n1cnc2c1C(C(=O)N1CCN(C)CC1)N(Cc1ccccc1)CC2 (stereo not drawn) | 9.34% (inactive) |
| COc1ccc(-c2nn(-c3ccccc3)cc2C(=O)N2CCCCC2)cc1 | -1.66% (inactive) |
| Cn1c(SCc2ccc(Cl)cc2)nnc1-c1ccc2c(c1)OCCO2 | 30.4% (active) |
| CCOc1ccc2nc(NC(=O)CN3CCC(C(N)=O)CC3)sc2c1 | -1.04% (inactive) |
| Cn1ncc2c1CCCN(C(=O)Cc1ccccc1F)C2 | 10.7% (inactive) |
| Cc1ccc2c(c1)C(c1ccccc1)N(C(=O)c1ccc(S(=O)(=O)N3CCOCC3)cc1)CC(=O)N2 (stereo not drawn) | 32.4% (active) |
| Cc1ccc(CNC(=O)c2cnn3c4c(cnc23)C(=O)CCC4)cc1 | -12.6% (inactive) |
| Cc1noc(C)c1CC(=O)N1CCN(S(=O)(=O)c2ccc(C3CCCCC3)cc2)CC1 | 29.4% (inactive) |
| N#Cc1ccccc1Cn1c(=O)n(CCCC(=O)NCc2ccc(F)cc2)c(=O)c2ccccc21 | 20.9% (inactive) |
| O=S(=O)(c1ccc(Cl)c(-c2nnc(-c3ccccc3)o2)c1)N1CCOCC1 | 8.47% (inactive) |
| CC(OC(=O)c1cn(-c2ccccc2)nc1-c1cccnc1)C(=O)Nc1cccc(S(=O)(=O)N(C)C)c1 (stereo not drawn) | 55.1% (active) |
| COc1ccc(N2C(=O)N(Cc3ccccc3)S(=O)(=O)c3cccnc32)cc1 | 13.9% (inactive) |
| CC(C)(C)C(=O)N1CCC2(COCc3cnc(NCc4ccco4)nc32)C1 (stereo not drawn) | 2.12% (inactive) |
| CCCCS(=O)(=O)N1C[C@H]2CC[C@@]3(N=C(C)N(CC4CC4)C3=O)[C@H]2C1 | 12.5% (inactive) |

| SMILES | inhibition |
| --- | --- |
| CCCCN(c1ccccc1)S(=O)(=O)c1cccc(C(=O)OCC(=O)NCc2ccc3c(c2)OCO3)c1 | 47.1% (active) |
| CN(CC(=O)Nc1ccc(F)cc1Cl)Cc1ccc2c(c1)OCO2 | -9.47% (inactive) |
| COc1ccc(C)cc1NC(=O)COC(=O)C1(c2ccccc2F)CCCC1 | 22.5% (inactive) |
| O=C(Nc1cc(-c2ccccc2)nn1C1CCS(=O)(=O)C1)c1ccccc1F (stereo not drawn) | -4.62% (inactive) |
| Cc1cc(C2CN(C(=O)c3cn4c(C)cccc4n3)CCO2)nc(C)n1 (stereo not drawn) | 2.35% (inactive) |
| COc1ccc(C2=Nc3ncnn3C2=NCc2ccc(F)cc2)cc1OC | 0.0164% (inactive) |
| CCOc1ccc(C(=O)C[n+]2cc(-c3ccccc3)n3c2CCC3)cc1 | 30.3% (active) |
| COCCN1CC(C(=N)N)C(=O)NC1=O (stereo not drawn) | -45.1% (inactive) |
| Cc1c(-c2noc(-c3cccc(N(C)C)c3)n2)nnn1Cc1cccc(F)c1 | -2.61% (inactive) |
| O=C(Nc1c(C(=O)N2CCOCC2)oc2ccccc12)c1ccccc1F | 10.2% (inactive) |
| Cn1cc(CCNC(=O)Nc2cc(F)ccc2F)c2cccnc21 | -16.4% (inactive) |
| CC(O)CNc1ncnc2c1oc1nc(C(C)C)c3c(c12)CCC3 (stereo not drawn) | 38.1% (active) |
| COc1cc(Cl)c(NC(=O)c2cc(-c3ccccn3)n[nH]2)c(OC)c1 | 31.5% (active) |
| O=C(C1CCCCC1)N1CCN(c2ncnc3c2nnn3Cc2ccccc2)CC1 | 43.1% (active) |
| Cc1cc(=O)n(CC(=O)NCc2ccccc2)c(N2CCCC2)n1 | 0.241% (inactive) |
| CN1CCN(S(=O)(=O)c2cccc(C(=O)Nc3cccc(S(N)(=O)=O)c3)c2)CC1 | 7.83% (inactive) |
| O=c1[nH]c2c(-c3ccccn3)nsc2c(=O)n1Cc1cccnc1 | 2.65% (inactive) |
| O=C(O)CCNC(=O)/C(=C/c1ccc(Cl)cc1)NC(=O)c1ccco1 | -2.38% (inactive) |

From PubChem BioAssay AID1645860 (Buhrlage Lab, Dana-Farber Cancer Institute and Novartis …, 2021)
